# Laboratory results as given in article PMC11062922 (Nature Chemical Biology, 2023).
# Where two headings read alike, the source gives them in different places.
# How the values were obtained:
# SYK = conditions: read-out: apparent Kd, n = 1
# TNK2 = conditions: read-out: apparent Kd, n = 1
# [1] = compound concentrations:100 nM and 1000 nM (sheet 'Lestaurtinib' of Supplementary Table 1),run:Lestaurtinib_02748_R1,Plate:MR024
# [2] = compound concentrations:100 nM and 1000 nM (sheet 'Lestaurtinib' of Supplementary Table 1),run:Lestaurtinib_02752_R1,Plate:MR025
# [3] = compound concentrations:100 nM and 1000 nM (sheet 'Lestaurtinib' of Supplementary Table 1),run:Lestaurtinib_02752_R2,Plate:MR025
# [4] = compound concentrations:100 nM and 1000 nM (sheet 'Lestaurtinib' of Supplementary Table 1),run:Lestaurtinib_02765_R2,Plate:MR026
# [5] = compound concentrations:100 nM and 1000 nM (sheet 'Lestaurtinib' of Supplementary Table 1),run:Lestaurtinib_02765_R3,Plate:MR026
# [6] = compound concentrations:100 nM and 1000 nM (sheet 'Lestaurtinib' of Supplementary Table 1),run:Lestaurtinib_02766_R1,Plate:MR027
# [7] = compound concentrations:100 nM and 1000 nM (sheet 'Lestaurtinib' of Supplementary Table 1),run:Lestaurtinib_02766_R3,Plate:MR027
# [8] = compound concentrations:100 nM and 1000 nM (sheet 'Lestaurtinib' of Supplementary Table 1),run:Lestaurtinib_02768_R1,Plate:MR028
# [9] = compound concentrations:100 nM and 1000 nM (sheet 'Lestaurtinib' of Supplementary Table 1),run:Lestaurtinib_02768_R2,Plate:MR028
# [10] = compound concentrations:100 nM and 1000 nM (sheet 'Lestaurtinib' of Supplementary Table 1),run:Lestaurtinib_02795_R1,Plate:MR022
# [11] = compound concentrations:100 nM and 1000 nM (sheet 'Lestaurtinib' of Supplementary Table 1),run:Lestaurtinib_02795_R3,Plate:MR022
# [12] = compound concentrations:100 nM and 1000 nM (sheet 'Lestaurtinib' of Supplementary Table 1),run:Lestaurtinib_02802_R1,Plate:MR029
# [13] = compound concentrations:100 nM and 1000 nM (sheet 'Lestaurtinib' of Supplementary Table 1),run:Lestaurtinib_02802_R3,Plate:MR029
# [14] = compound concentrations:100 nM and 1000 nM (sheet 'Lestaurtinib' of Supplementary Table 1),run:Lestaurtinib_02896_R1,Plate:MR030
# [15] = compound concentrations:100 nM and 1000 nM (sheet 'Lestaurtinib' of Supplementary Table 1),run:Lestaurtinib_02896_R3,Plate:MR030
# [16] = compound concentrations:100 nM and 1000 nM (sheet 'Lestaurtinib' of Supplementary Table 1),run:Lestaurtinib_03172_R3,Plate:MR031
# [17] = compound concentrations:100 nM and 1000 nM (sheet 'Lestaurtinib' of Supplementary Table 1),run:Lestaurtinib_03252_R1,Plate:MR032
# [18] = compound concentrations:100 nM and 1000 nM (sheet 'Lestaurtinib' of Supplementary Table 1),run:Lestaurtinib_03260_R3,Plate:MR033
substance,measurement,setting,value
Lestaurtinib,potency estimated from few doses,SYK; [1],393 nM
same,potency estimated from few doses,"SYK; compound concentrations:100 nM and 1000 nM (sheet 'Lestaurtinib' of Supplementary Table 1),run:Lestaurtinib_02748_R2,Plate:MR024",196 nM
same,potency estimated from few doses,SYK; [2],510 nM
same,potency estimated from few doses,SYK; [3],136 nM
same,potency estimated from few doses,SYK; [4],169 nM
same,potency estimated from few doses,SYK; [5],182 nM
same,potency estimated from few doses,SYK; [6],211 nM
same,potency estimated from few doses,SYK; [7],441 nM
same,potency estimated from few doses,SYK; [8],484 nM
same,potency estimated from few doses,SYK; [9],424 nM
same,potency estimated from few doses,SYK; [10],460 nM
same,potency estimated from few doses,"SYK; compound concentrations:100 nM and 1000 nM (sheet 'Lestaurtinib' of Supplementary Table 1),run:Lestaurtinib_02795_R2,Plate:MR022",141 nM
same,potency estimated from few doses,SYK; [11],259 nM
same,potency estimated from few doses,SYK; [12],239 nM
same,potency estimated from few doses,SYK; [13],451 nM
same,potency estimated from few doses,SYK; [14],253 nM
same,potency estimated from few doses,SYK; [15],217 nM
same,potency estimated from few doses,"SYK; compound concentrations:100 nM and 1000 nM (sheet 'Lestaurtinib' of Supplementary Table 1),run:Lestaurtinib_03172_R2,Plate:MR031",595 nM
same,potency estimated from few doses,SYK; [16],400 nM
same,potency estimated from few doses,SYK; [17],149 nM
same,potency estimated from few doses,"SYK; compound concentrations:100 nM and 1000 nM (sheet 'Lestaurtinib' of Supplementary Table 1),run:Lestaurtinib_03252_R2,Plate:MR032",222 nM
same,potency estimated from few doses,"SYK; compound concentrations:100 nM and 1000 nM (sheet 'Lestaurtinib' of Supplementary Table 1),run:Lestaurtinib_03260_R2,Plate:MR033",224 nM
same,potency estimated from few doses,SYK; [18],130 nM
same,potency estimated from few doses,"TNK2; compound concentrations:100 nM and 1000 nM (sheet 'Lestaurtinib' of Supplementary Table 1),run:Lestaurtinib_02339_R3,Plate:MR001",44 nM
same,potency estimated from few doses,"TNK2; compound concentrations:100 nM and 1000 nM (sheet 'Lestaurtinib' of Supplementary Table 1),run:Lestaurtinib_02364_R1,Plate:MR002",69.8 nM
same,potency estimated from few doses,"TNK2; compound concentrations:100 nM and 1000 nM (sheet 'Lestaurtinib' of Supplementary Table 1),run:Lestaurtinib_02364_R2,Plate:MR002",56.4 nM
same,potency estimated from few doses,"TNK2; compound concentrations:100 nM and 1000 nM (sheet 'Lestaurtinib' of Supplementary Table 1),run:Lestaurtinib_02364_R3,Plate:MR002",61.3 nM
same,potency estimated from few doses,"TNK2; compound concentrations:100 nM and 1000 nM (sheet 'Lestaurtinib' of Supplementary Table 1),run:Lestaurtinib_02367_R1,Plate:MR003",66.6 nM
same,potency estimated from few doses,"TNK2; compound concentrations:100 nM and 1000 nM (sheet 'Lestaurtinib' of Supplementary Table 1),run:Lestaurtinib_02367_R2,Plate:MR003",52.8 nM
same,potency estimated from few doses,"TNK2; compound concentrations:100 nM and 1000 nM (sheet 'Lestaurtinib' of Supplementary Table 1),run:Lestaurtinib_02381_R1,Plate:MR004",50 nM
same,potency estimated from few doses,"TNK2; compound concentrations:100 nM and 1000 nM (sheet 'Lestaurtinib' of Supplementary Table 1),run:Lestaurtinib_02381_R2,Plate:MR004",65.5 nM
same,potency estimated from few doses,"TNK2; compound concentrations:100 nM and 1000 nM (sheet 'Lestaurtinib' of Supplementary Table 1),run:Lestaurtinib_02407_R3,Plate:MR005",54.4 nM
same,potency estimated from few doses,"TNK2; compound concentrations:100 nM and 1000 nM (sheet 'Lestaurtinib' of Supplementary Table 1),run:Lestaurtinib_02422_R1,Plate:MR006",44.1 nM
same,potency estimated from few doses,"TNK2; compound concentrations:100 nM and 1000 nM (sheet 'Lestaurtinib' of Supplementary Table 1),run:Lestaurtinib_02422_R3,Plate:MR006",48 nM
same,potency estimated from few doses,"TNK2; compound concentrations:100 nM and 1000 nM (sheet 'Lestaurtinib' of Supplementary Table 1),run:Lestaurtinib_02437_R3,Plate:MR007",14.1 nM
same,potency estimated from few doses,"TNK2; compound concentrations:100 nM and 1000 nM (sheet 'Lestaurtinib' of Supplementary Table 1),run:Lestaurtinib_02438_R2,Plate:MR008",43.2 nM
same,potency estimated from few doses,"TNK2; compound concentrations:100 nM and 1000 nM (sheet 'Lestaurtinib' of Supplementary Table 1),run:Lestaurtinib_02443_R2,Plate:MR009",44.4 nM
same,potency estimated from few doses,"TNK2; compound concentrations:100 nM and 1000 nM (sheet 'Lestaurtinib' of Supplementary Table 1),run:Lestaurtinib_02443_R3,Plate:MR009",62 nM
same,potency estimated from few doses,"TNK2; compound concentrations:100 nM and 1000 nM (sheet 'Lestaurtinib' of Supplementary Table 1),run:Lestaurtinib_02473_R1,Plate:MR010",52.5 nM
same,potency estimated from few doses,"TNK2; compound concentrations:100 nM and 1000 nM (sheet 'Lestaurtinib' of Supplementary Table 1),run:Lestaurtinib_02473_R3,Plate:MR010",23.2 nM
same,potency estimated from few doses,"TNK2; compound concentrations:100 nM and 1000 nM (sheet 'Lestaurtinib' of Supplementary Table 1),run:Lestaurtinib_02482_R1,Plate:MR011",54.7 nM
same,potency estimated from few doses,"TNK2; compound concentrations:100 nM and 1000 nM (sheet 'Lestaurtinib' of Supplementary Table 1),run:Lestaurtinib_02482_R2,Plate:MR011",59.1 nM
same,potency estimated from few doses,"TNK2; compound concentrations:100 nM and 1000 nM (sheet 'Lestaurtinib' of Supplementary Table 1),run:Lestaurtinib_02482_R3,Plate:MR011",60.1 nM
same,potency estimated from few doses,"TNK2; compound concentrations:100 nM and 1000 nM (sheet 'Lestaurtinib' of Supplementary Table 1),run:Lestaurtinib_02487_R1,Plate:MR012",51.2 nM
same,potency estimated from few doses,"TNK2; compound concentrations:100 nM and 1000 nM (sheet 'Lestaurtinib' of Supplementary Table 1),run:Lestaurtinib_02487_R3,Plate:MR012",44.6 nM
same,potency estimated from few doses,"TNK2; compound concentrations:100 nM and 1000 nM (sheet 'Lestaurtinib' of Supplementary Table 1),run:Lestaurtinib_02496_R2,Plate:MR013",48.4 nM
same,potency estimated from few doses,"TNK2; compound concentrations:100 nM and 1000 nM (sheet 'Lestaurtinib' of Supplementary Table 1),run:Lestaurtinib_02496_R3,Plate:MR013",38.5 nM
same,potency estimated from few doses,"TNK2; compound concentrations:100 nM and 1000 nM (sheet 'Lestaurtinib' of Supplementary Table 1),run:Lestaurtinib_02566_R1,Plate:MR014",51.6 nM
same,potency estimated from few doses,"TNK2; compound concentrations:100 nM and 1000 nM (sheet 'Lestaurtinib' of Supplementary Table 1),run:Lestaurtinib_02566_R2,Plate:MR014",58.8 nM
same,potency estimated from few doses,"TNK2; compound concentrations:100 nM and 1000 nM (sheet 'Lestaurtinib' of Supplementary Table 1),run:Lestaurtinib_02572_R1,Plate:MR015",37.5 nM
same,potency estimated from few doses,"TNK2; compound concentrations:100 nM and 1000 nM (sheet 'Lestaurtinib' of Supplementary Table 1),run:Lestaurtinib_02572_R2,Plate:MR015",46.2 nM
same,potency estimated from few doses,"TNK2; compound concentrations:100 nM and 1000 nM (sheet 'Lestaurtinib' of Supplementary Table 1),run:Lestaurtinib_02572_R3,Plate:MR015",49.3 nM
same,potency estimated from few doses,"TNK2; compound concentrations:100 nM and 1000 nM (sheet 'Lestaurtinib' of Supplementary Table 1),run:Lestaurtinib_02577_R1,Plate:MR016",55.6 nM
same,potency estimated from few doses,"TNK2; compound concentrations:100 nM and 1000 nM (sheet 'Lestaurtinib' of Supplementary Table 1),run:Lestaurtinib_02577_R2,Plate:MR016",56.4 nM
same,potency estimated from few doses,"TNK2; compound concentrations:100 nM and 1000 nM (sheet 'Lestaurtinib' of Supplementary Table 1),run:Lestaurtinib_02577_R3,Plate:MR016",62.6 nM
same,potency estimated from few doses,"TNK2; compound concentrations:100 nM and 1000 nM (sheet 'Lestaurtinib' of Supplementary Table 1),run:Lestaurtinib_02584_R1,Plate:MR017",56.4 nM
same,potency estimated from few doses,"TNK2; compound concentrations:100 nM and 1000 nM (sheet 'Lestaurtinib' of Supplementary Table 1),run:Lestaurtinib_02584_R2,Plate:MR017",64.8 nM
same,potency estimated from few doses,"TNK2; compound concentrations:100 nM and 1000 nM (sheet 'Lestaurtinib' of Supplementary Table 1),run:Lestaurtinib_02601_R1,Plate:MR018",77.3 nM
same,potency estimated from few doses,"TNK2; compound concentrations:100 nM and 1000 nM (sheet 'Lestaurtinib' of Supplementary Table 1),run:Lestaurtinib_02606_R1,Plate:MR019",55.6 nM
same,potency estimated from few doses,"TNK2; compound concentrations:100 nM and 1000 nM (sheet 'Lestaurtinib' of Supplementary Table 1),run:Lestaurtinib_02606_R3,Plate:MR019",54.4 nM
same,potency estimated from few doses,"TNK2; compound concentrations:100 nM and 1000 nM (sheet 'Lestaurtinib' of Supplementary Table 1),run:Lestaurtinib_02624_R2,Plate:MR020",52.3 nM
same,potency estimated from few doses,"TNK2; compound concentrations:100 nM and 1000 nM (sheet 'Lestaurtinib' of Supplementary Table 1),run:Lestaurtinib_02724_R2,Plate:MR021",56.1 nM
same,potency estimated from few doses,"TNK2; compound concentrations:100 nM and 1000 nM (sheet 'Lestaurtinib' of Supplementary Table 1),run:Lestaurtinib_02741_R2,Plate:MR023",224 nM
same,potency estimated from few doses,TNK2; [1],38.5 nM
same,potency estimated from few doses,"TNK2; compound concentrations:100 nM and 1000 nM (sheet 'Lestaurtinib' of Supplementary Table 1),run:Lestaurtinib_02748_R3,Plate:MR024",52.3 nM
same,potency estimated from few doses,TNK2; [2],57.7 nM
same,potency estimated from few doses,TNK2; [3],46.1 nM
same,potency estimated from few doses,TNK2; [4],115 nM
same,potency estimated from few doses,TNK2; [5],75.6 nM
same,potency estimated from few doses,TNK2; [6],51.8 nM
same,potency estimated from few doses,"TNK2; compound concentrations:100 nM and 1000 nM (sheet 'Lestaurtinib' of Supplementary Table 1),run:Lestaurtinib_02766_R2,Plate:MR027",15.7 nM
same,potency estimated from few doses,TNK2; [7],41.6 nM
same,potency estimated from few doses,TNK2; [8],60 nM
same,potency estimated from few doses,TNK2; [9],56.1 nM
same,potency estimated from few doses,TNK2; [10],49.4 nM
same,potency estimated from few doses,TNK2; [11],160 nM
same,potency estimated from few doses,TNK2; [12],71.2 nM
same,potency estimated from few doses,TNK2; [13],9.76 nM
same,potency estimated from few doses,TNK2; [14],61.8 nM
same,potency estimated from few doses,TNK2; [15],53.9 nM
same,potency estimated from few doses,"TNK2; compound concentrations:100 nM and 1000 nM (sheet 'Lestaurtinib' of Supplementary Table 1),run:Lestaurtinib_03172_R1,Plate:MR031",45.6 nM
same,potency estimated from few doses,TNK2; [16],48.7 nM
same,potency estimated from few doses,TNK2; [17],75.4 nM
same,potency estimated from few doses,"TNK2; compound concentrations:100 nM and 1000 nM (sheet 'Lestaurtinib' of Supplementary Table 1),run:Lestaurtinib_03260_R1,Plate:MR033",115 nM
same,potency estimated from few doses,TNK2; [18],59.2 nM
